# Measurements reported in the supplement of paper PMC8728848.
# The full list was thinned out, with the strongest signals kept by preference.
# B1: TAL6-4LysM (Trichoderma atroviride) (protein)
# chain: AADSIPSISPTGIITPTPTQSGMVSNCNKFYDVHSNDGCSAIASSQHVDLSSLYKWNPAIKTDCSGLQASVYVCIGILTTSMSTTSKLPTTTSKPSTTSKPPTGITTPTPTQSGMVKNCNKFYDVHSGDGCSAIASSQKVNLSSFYLWNPAVKTDCSGLQASVFVCIGTLTTSMSTTTSKLPTTTSKPSTTSKPPTGIITPTPTQNGMVKNCNKFYDVHSGDGCSAIASSQKVNLSSFYLWNPAVKTDCSGLQASVFVCVGTATTTTAAGITTPTPTQSGMVSGCNKFYDVHAGDGCSAIASSQKIALSSLYKWNPAVKTDCSGLQASVYICIGVGNAAAARVTGALEQKLISEEDLNSAVDHHHHHH
# Tests used:
# Assay in all cases: glycan array binding signal (z-score within array); higher = stronger binding
# Conditions in all cases: glycan notation: IUPAC condensed, linker removed
# [1] = target: Fuc(a1-2)Gal(b1-3)GalNAc(b1-3)Gal
# In short: (§1)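 Negative Z-scores can be read as non-binding. The Z-score is calculated within each array and then averaged across arrays of one protein sequence at different concentrations or buffers and across linkers. Arrays, 3228 in all, were curated from the Consortium for Functional Glycomics database and kept only where the protein sequence was available.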
# [2] = target: Fuc(a1-2)Gal(b1-3)GalNAc(b1-3)Gal(a1-4)Gal(b1-4)Glc
# In short: as §1
# [3] = target: Fuc(a1-2)Gal(b1-3)GlcNAc6S
# In short: as §1
# [4] = target: Fuc(a1-2)Gal(b1-4)GlcNAc(b1-3)Gal(b1-4)GlcNAc
# In short: as §1
# [5] = target: Fuc(a1-2)Gal(b1-4)GlcNAc(b1-3)GalNAc
# In short: as §1
# [6] = target: Fuc(a1-2)Gal(b1-4)[Fuc(a1-3)]GlcNAc(b1-3)Gal(b1-4)[Fuc(a1-3)]GlcNAc(b1-3)Gal(b1-4)[Fuc(a1-3)]GlcNAc
# In short: as §1
# [7] = target: Fuc(a1-2)Gal6S(b1-4)Glc6S
# In short: as §1
# [8] = target: Fuc(a1-2)[Gal(a1-3)]Gal(b1-3)GlcNAc
# In short: as §1
# [9] = target: Fuc(a1-2)[Gal(a1-4)]Gal(b1-4)GlcNAc
# In short: as §1
# [10] = target: Fuc(a1-2)[GalNAc(a1-3)]Gal(b1-4)GlcNAc(b1-3)Gal(b1-4)GlcNAc(b1-3)Gal(b1-4)GlcNAc
# In short: as §1
# [11] = target: Fuc(a1-2)[GalNAc(a1-3)]Gal(b1-4)GlcNAc(b1-3)[Fuc(a1-2)[GalNAc(a1-3)]Gal(b1-4)GlcNAc(b1-6)]GalNAc
# In short: as §1
# [12] = target: Fuc(a1-3)[Gal(b1-4)]Glc6S
# In short: as §1
# [13] = target: Fuc(a1-3)[Gal(b1-4)]GlcNAc(b1-3)GalNAc
# In short: as §1
# [14] = target: Fuc(a1-3)[Gal(b1-4)]GlcNAc(b1-6)GalNAc
# In short: as §1
# [15] = target: Fuc(a1-3)[GalNAc(b1-4)]GlcNAc
# In short: as §1
# Gal(a1-4)GlcNAc = target: Gal(a1-4)GlcNAc
# In short: as §1
# Gal(b1-2)Gal = target: Gal(b1-2)Gal
# In short: as §1
# Gal(b1-3)Gal(b1-4)GlcNAc = target: Gal(b1-3)Gal(b1-4)GlcNAc
# In short: as §1
# [16] = target: Gal(b1-3)GalNAc(a1-3)[Fuc(a1-2)]Gal(b1-4)Glc
# In short: as §1
# [17] = target: Gal(b1-3)GlcNAc(b1-3)GalNAc
# In short: as §1
# Gal(b1-3)GlcNAc6S = target: Gal(b1-3)GlcNAc6S
# In short: as §1
# [18] = target: Gal(b1-3)[GlcNAc(b1-6)]GalNAc
# In short: as §1
# Gal(b1-4)Glc6S = target: Gal(b1-4)Glc6S
# In short: as §1
# [19] = target: Gal(b1-4)GlcNAc(b1-2)Man(a1-3)[GlcNAc(b1-4)][Gal(b1-4)GlcNAc(b1-2)Man(a1-6)]Man(b1-4)GlcNAc(b1-4)GlcNAc
# In short: as §1
# [20] = target: Gal(b1-4)GlcNAc(b1-2)[Gal(b1-4)GlcNAc(b1-4)]Man(a1-3)[Gal(b1-4)GlcNAc(b1-2)Man(a1-6)]Man(b1-4)GlcNAc(b1-4)GlcNAc
# In short: as §1
# [21] = target: Gal(b1-4)GlcNAc(b1-3)Gal(b1-3)GlcNAc
# In short: as §1
# [22] = target: Gal(b1-4)GlcNAc(b1-3)Gal(b1-4)GlcNAc(b1-2)Man(a1-3)[Gal(b1-4)GlcNAc(b1-3)Gal(b1-4)GlcNAc(b1-2)Man(a1-6)]Man(b1-4)GlcNAc(b1-4)[Fuc(a1-6)]GlcNAc
# In short: as §1
# [23] = target: Gal(b1-4)GlcNAc(b1-3)Gal(b1-4)GlcNAc(b1-3)Gal(b1-4)GlcNAc(b1-3)Gal(b1-4)GlcNAc(b1-3)Gal(b1-4)GlcNAc(b1-2)Man(a1-3)[Gal(b1-4)GlcNAc(b1-3)Gal(b1-4)GlcNAc(b1-3)Gal(b1-4)GlcNAc(b1-3)Gal(b1-4)GlcNAc(b1-3)Gal(b1-4)GlcNAc(b1-2)Man(a1-6)]Man(b1-4)GlcNAc(b1-4)GlcNAc
# In short: as §1
# [24] = target: Gal(b1-4)GlcNAc(b1-3)Gal(b1-4)GlcNAc(b1-6)[Gal(b1-3)]GalNAc
# In short: as §1
# [25] = target: Gal(b1-4)GlcNAc(b1-3)[Gal(b1-4)GlcNAc(b1-6)]Gal(b1-4)GlcNAc
# In short: as §1
# Gal6S(b1-3)GlcNAc6S = target: Gal6S(b1-3)GlcNAc6S
# In short: as §1
# GalNAc4S6S(b1-4)GlcNAc = target: GalNAc4S6S(b1-4)GlcNAc
# In short: as §1
# Glc(a1-4)Glc = target: Glc(a1-4)Glc
# In short: as §1
# [26] = target: GlcA3S(b1-3)Gal(b1-4)GlcNAc(b1-3)Gal(b1-4)Glc
# In short: as §1
# [27] = target: GlcNAc(a1-4)Gal(b1-3)GlcNAc
# In short: as §1
# [28] = target: GlcNAc(b1-2)Man(a1-3)[GlcNAc(b1-2)Man(a1-6)]Man(b1-4)GlcNAc(b1-4)GlcNAc
# In short: as §1
# Man(a1-3)[Man(a1-6)]Man = target: Man(a1-3)[Man(a1-6)]Man
# In short: as §1
# Man(a1-6)Man = target: Man(a1-6)Man
# In short: as §1
# [29] = target: Neu5Ac(a2-3)Gal(b1-3)GalNAc6S
# In short: as §1
# [30] = target: Neu5Ac(a2-3)Gal(b1-4)GlcNAc(b1-2)[Neu5Ac(a2-3)Gal(b1-4)GlcNAc(b1-4)]Man(a1-3)[GlcNAc(b1-4)][Neu5Ac(a2-3)Gal(b1-4)GlcNAc(b1-2)[Neu5Ac(a2-3)Gal(b1-4)GlcNAc(b1-6)]Man(a1-6)]Man(b1-4)GlcNAc(b1-4)GlcNAc
# In short: as §1
# [31] = target: Neu5Ac(a2-3)Gal(b1-4)GlcNAc(b1-3)Gal(b1-4)GlcNAc(b1-2)Man(a1-3)[Neu5Ac(a2-3)Gal(b1-4)GlcNAc(b1-3)Gal(b1-4)GlcNAc(b1-2)Man(a1-6)]Man(b1-4)GlcNAc(b1-4)GlcNAc
# In short: as §1
# [32] = target: Neu5Ac(a2-3)Gal(b1-4)GlcNAc(b1-3)Gal(b1-4)GlcNAc(b1-3)GalNAc
# In short: as §1
# [33] = target: Neu5Ac(a2-3)Gal(b1-4)[Fuc(a1-3)]GlcNAc(b1-3)GalNAc
# In short: as §1
# [34] = target: Neu5Ac(a2-3)Gal6S(b1-4)[Fuc(a1-3)]GlcNAc
# In short: as §1
# [35] = target: Neu5Ac(a2-3)[GalNAc(b1-4)]Gal(b1-4)Glc
# In short: as §1
# [36] = target: Neu5Ac(a2-6)Gal(b1-3)GlcNAc(b1-3)[Gal(b1-4)GlcNAc(b1-6)]Gal(b1-4)Glc
# In short: as §1
# [37] = target: Neu5Ac(a2-6)Gal(b1-4)GlcNAc(b1-3)Gal(b1-4)GlcNAc(b1-3)GalNAc
# In short: as §1
# [38] = target: Neu5Ac(a2-6)Gal(b1-4)GlcNAc6S
# In short: as §1
# [39] = target: Neu5Ac(a2-8)Neu5Ac(a2-3)[Gal(b1-3)GalNAc(b1-4)]Gal(b1-4)Glc
# In short: as §1
# [40] = target: Neu5Gc(b2-6)Gal(b1-4)GlcNAc
# In short: as §1
binder,measurement,setting,value
B1,glycan array binding signal (z-score),[1],-0.335
same,glycan array binding signal (z-score),[2],-1.13
same,glycan array binding signal (z-score),[3],1.83
same,glycan array binding signal (z-score),[4],0.858
same,glycan array binding signal (z-score),[5],-0.49
same,glycan array binding signal (z-score),[6],0.899
same,glycan array binding signal (z-score),[7],-0.234
same,glycan array binding signal (z-score),[8],-0.6
same,glycan array binding signal (z-score),[9],2.32
same,glycan array binding signal (z-score),[10],-0.51
same,glycan array binding signal (z-score),[11],-0.157
same,glycan array binding signal (z-score),[12],0.195
same,glycan array binding signal (z-score),[13],-0.606
same,glycan array binding signal (z-score),[14],-0.062
same,glycan array binding signal (z-score),[15],3.19
same,glycan array binding signal (z-score),Gal(a1-4)GlcNAc,2.59
same,glycan array binding signal (z-score),Gal(b1-2)Gal,0.734
same,glycan array binding signal (z-score),Gal(b1-3)Gal(b1-4)GlcNAc,2.92
same,glycan array binding signal (z-score),[16],-0.473
same,glycan array binding signal (z-score),[17],0.663
same,glycan array binding signal (z-score),Gal(b1-3)GlcNAc6S,3.15
same,glycan array binding signal (z-score),[18],2.39
same,glycan array binding signal (z-score),Gal(b1-4)Glc6S,-0.334
same,glycan array binding signal (z-score),[19],-0.532
same,glycan array binding signal (z-score),[20],3.53
same,glycan array binding signal (z-score),[21],-0.823
same,glycan array binding signal (z-score),[22],-0.014
same,glycan array binding signal (z-score),[23],-0.74
same,glycan array binding signal (z-score),[24],1.17
same,glycan array binding signal (z-score),[25],0.074
same,glycan array binding signal (z-score),Gal6S(b1-3)GlcNAc6S,0.018
same,glycan array binding signal (z-score),GalNAc4S6S(b1-4)GlcNAc,1.16
same,glycan array binding signal (z-score),Glc(a1-4)Glc,-0.584
same,glycan array binding signal (z-score),[26],1.02
same,glycan array binding signal (z-score),[27],-0.119
same,glycan array binding signal (z-score),[28],2.79
same,glycan array binding signal (z-score),Man(a1-3)[Man(a1-6)]Man,3.24
same,glycan array binding signal (z-score),Man(a1-6)Man,-1.37
same,glycan array binding signal (z-score),[29],0.743
same,glycan array binding signal (z-score),[30],-1.17
same,glycan array binding signal (z-score),[31],2.52
same,glycan array binding signal (z-score),[32],-0.304
same,glycan array binding signal (z-score),[33],-0.18
same,glycan array binding signal (z-score),[34],-1.06
same,glycan array binding signal (z-score),[35],-1.03
same,glycan array binding signal (z-score),[36],0.176
same,glycan array binding signal (z-score),[37],3.9
same,glycan array binding signal (z-score),[38],1.36
same,glycan array binding signal (z-score),[39],-0.586
same,glycan array binding signal (z-score),[40],-0.286
